Active and inactive are the calls of the source.
Assays:
Albumin (Bos taurus) = Albumin (Bos taurus) (UniProt P02769); assay: compounds binding labelled BSA control protein – biochemical, small-molecule microarray, Alexa647 label, 635/667 nm fluorescence, artefact control for SMM control protein annotation, profiling panel (AID 1118); conditions: BSA-A647 binding, fluorescence 635 nm, higher = more signal;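 note: score merges 667 nm emission intensity and signal-to-noise per printed compound spot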
[1] = probe aXIP binding to arrayed compounds – biochemical, NeuroSMM set, 635/667 nm fluorescence, primary screen (AID 1119); conditions: small-molecule microarray, higher = more signal, called active from +8 up or from −8 down;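 note: probe is the protein aXip251-270 applied at 1 µg/mL to compound-printed slides; binding of probe to printed compounds measured as 667 nm fluorescence plus signal to noise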
[2] = probe aNOTCH3 binding on compound microarray – biochemical, small-molecule microarray, 635/667 nm fluorescence, primary screen (AID 1120); conditions: higher = more signal;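 note: probe is a biotin-tagged antibody raised against NOTCH3 rather than NOTCH3 protein; score merges spot fluorescence near 667 nm with spot signal to noise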
[3] = probe aNOTCH2 binding on compound microarray – biochemical, small-molecule microarray, 635/667 nm fluorescence, primary screen (AID 1121); conditions: higher = more signal;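 note: score merges feature fluorescence read at 667 nm with its signal to noise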
[4] = target: Carbonic anhydrase 2 (Homo sapiens) (UniProt P00918); assay: compounds binding carbonic anhydrase 2 – biochemical, small-molecule microarray, Alexa647-labelled CAII, profiling panel (AID 1122); conditions: CAII-A647 binding fluorescence, higher = more signal
[5] = COS7 lysate on small-molecule microarray, probe aHis, 635 nm (AID 1123); conditions: COS7 cell lysate, fluorescence, higher = more signal;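 note: z-score combines 667nm fluorescence intensity with signal-to-noise per printed compound spot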
[6] = probe aLAP1 signal on lysate-treated microarray – cell lysate, small-molecule microarray, COS7 lysate, primary screen (AID 1124); conditions: probe aLAP1, fluorescence, higher = more signal;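 note: lysate comes from COS7 cells expressing LAP1 and is applied at 0.3 µg/mL; score merges spot fluorescence near 667 nm with signal-to-noise over triplicate slides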
Sam68 (KHDRBS1) = assay: compounds binding KHDRBS1 protein – biochemical, small-molecule microarray, 635 nm fluorescence, primary screen (AID 1125); conditions: higher = more signal;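 note: score merges 667 nm channel intensity with signal to noise over triplicate slides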
[7] = tested on: Chordin-like protein 2 (CHRDL2); assay: compounds binding chordin-like 2 – biochemical, small-molecule microarray, 635 nm fluorescence, primary screen (AID 1126); conditions: fluorescence 635 nm, higher = more signal;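 note: printed compound slides probed with Chrdl2 protein at 4 µg/mL for 1 h at 4 C; score merges 667 nm emission intensity with signal to noise over three replicate slides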
[8] = target: Concanavalin-A (Canavalia ensiformis) (UniProt P02866); assay: compounds binding concanavalin A lectin – biochemical, small-molecule microarray, Alexa647 label, 635 nm, artefact control for SMM control protein annotation, primary screen (AID 1127); conditions: ConA-A647 binding fluorescence, higher = more signal;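 note: z combines 667 nm emission intensity with signal-to-noise across three replicate slides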
Sequence of Concanavalin-A (Canavalia ensiformis) (P02866 whole entry, looked up): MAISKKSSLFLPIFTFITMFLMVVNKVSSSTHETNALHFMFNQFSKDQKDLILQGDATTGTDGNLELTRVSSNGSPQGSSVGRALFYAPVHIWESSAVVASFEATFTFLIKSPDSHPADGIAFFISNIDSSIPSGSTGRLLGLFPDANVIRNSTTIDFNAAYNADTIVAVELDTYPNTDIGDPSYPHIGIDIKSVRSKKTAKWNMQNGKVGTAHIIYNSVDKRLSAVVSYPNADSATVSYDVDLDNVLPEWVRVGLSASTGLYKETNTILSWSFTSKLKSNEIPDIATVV

Sequence of Albumin (Bos taurus) (P02769 whole entry, looked up): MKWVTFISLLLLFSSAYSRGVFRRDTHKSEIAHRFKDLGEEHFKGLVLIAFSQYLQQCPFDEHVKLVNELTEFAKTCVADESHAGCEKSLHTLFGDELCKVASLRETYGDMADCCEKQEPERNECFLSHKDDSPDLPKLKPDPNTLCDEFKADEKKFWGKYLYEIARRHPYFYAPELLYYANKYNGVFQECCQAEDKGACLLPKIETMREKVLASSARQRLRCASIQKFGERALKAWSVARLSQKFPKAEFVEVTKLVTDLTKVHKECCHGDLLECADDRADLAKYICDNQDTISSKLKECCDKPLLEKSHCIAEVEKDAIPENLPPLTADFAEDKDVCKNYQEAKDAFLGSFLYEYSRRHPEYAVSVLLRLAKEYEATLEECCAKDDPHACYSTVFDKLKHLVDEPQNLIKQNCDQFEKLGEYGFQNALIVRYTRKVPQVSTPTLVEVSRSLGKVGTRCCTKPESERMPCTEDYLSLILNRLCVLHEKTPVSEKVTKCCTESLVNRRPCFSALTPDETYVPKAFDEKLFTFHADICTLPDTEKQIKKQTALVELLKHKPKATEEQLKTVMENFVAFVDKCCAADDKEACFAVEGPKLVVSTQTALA

| Compound | composite z-score (Albumin (Bos taurus)) | composite Z-score [1] | composite z-score [2] | composite z-score [3] | composite z-score [4] | composite z-score [5] | composite z-score [6] | composite z-score (Sam68 (KHDRBS1)) | composite z-score [7] | composite z-score [8] |
| --- | --- | --- | --- | --- | --- | --- | --- | --- | --- | --- |
| O=C(NN=C1C[C@@H](O)[C@@H](O)[C@@H]2[C@@H]3C(=O)N(Cc4ccccc4)C(=O)[C@@H]3CC[C@@H]12)OCc1ccccc1 | -0.225 | 0.586 (inactive) | 0.0591 | -0.129 | -0.362 | -0.723 | -0.169 | -0.917 | 0.476 | -0.292 |
| CSCC[C@@H]1NC(=O)CC=C[C@@H](C)COC(=O)[C@@H](C)COC1=O | -1.1 | 0.517 (inactive) | -0.155 | -0.175 | -0.762 | -1.1 | 0.145 | -0.399 | 0.683 | -2.02 |
| CO[C@@H]1COC(=O)[C@H](CCSC)NC(=O)CC=C[C@@H](C)COC(=O)CCC[C@H]1C | -0.978 | 1.81 (inactive) | -0.0284 | -0.147 | -0.654 | -1.31 | 1.01 | 0.973 | 1.68 | -1.11 |
| CC(C)CON=C1C[C@@H](O)[C@@H](O)[C@@H]2[C@@H]3C(=O)N(C(C)(C)C)C(=O)[C@@H]3CC[C@H]12 | -0.135 | 0.3 (inactive) | 0.0039 | -0.124 | 0.11 | 1.36 | 0.057 | 1.01 | 0.297 | -1.23 |
| CC(C)(C)N1C(=O)[C@H]2[C@H]3[C@H](O)[C@H](O)CC(=NO[C@@H]4O[C@H](CO)[C@@H](O)[C@H](O)[C@H]4O)[C@H]3CC[C@H]2C1=O | -0.383 | 0.674 (inactive) | 0.0864 | 0.0037 | 0.182 | 0.276 | -0.12 | 0.217 | 0.926 | -0.409 |
| CO[C@H](C1CCCCC1)[C@H](C)C=CCC(=O)OCCCc1ccccc1 | -0.553 | 0.349 (inactive) | -0.125 | -0.0751 | -0.3 | -0.856 | -0.133 | -0.53 | 0.562 | -0.394 |
| COc1cccc([C@@H]2Oc3ccc(OC)cc3C(=O)[C@H]2O)c1 | 0.78 | 0.0773 (inactive) | -0.0377 | -0.119 | 0.445 | -0.279 | 0.158 | 0.325 | 0.488 | 0.711 |
| O=C1[C@H]2[C@H]3[C@H](O)[C@H](O)CC(=NOC[C@@H](O)COCc4ccco4)[C@H]3CC[C@H]2C(=O)N1c1ccc(F)cc1F | -0.0108 | -0.214 (inactive) | -0.291 | -0.146 | 0.823 | -0.823 | 0.0839 | -1.25 | -0.48 | -1.03 |
| CCOC(=O)[C@H](Cc1ccccc1)NC(=O)CCC1CC(OC(=O)NCc2cccc3ccccc23)CC2(CCCC(COC(=O)NCc3cccc(C(F)(F)F)c3)O2)O1 (stereo not given in full) | 0.331 | 0.0898 (inactive) | -0.124 | -0.14 | 0.138 | 0.345 | 0.131 | 0.462 | -0.0424 | 0.187 |
| COc1ccc(COC(=O)NN=C2C[C@@H](O)[C@@H](O)[C@@H]3[C@@H]4C(=O)N(C5CCCCC5)C(=O)[C@@H]4CC[C@H]23)cc1 | 0.213 | 1.22 (inactive) | -0.365 | -0.28 | 0.262 | -0.0294 | -0.222 | -0.331 | -0.275 | -1.14 |
| CCCNC(=O)OC[C@H]1O[C@H](CCON=C(C)CCN2CCCc3nc(C)c(C)cc32)C=C[C@@H]1Oc1ccc(OC)cc1 | 0.727 | 0.475 (inactive) | 0.0894 | -0.0846 | 0.147 | 1.21 | 0.0156 | 1.29 | 0.0783 | 0.925 |
| CO[C@H]1COC(=O)[C@H](C)NC(=O)CC=C[C@@H](C)[C@H](OC)COC(=O)[C@@H](OCc2ccccc2)C=C[C@@H]1C | -0.744 | -0.0157 (inactive) | -0.068 | -0.0657 | -0.722 | -0.724 | -0.198 | -0.206 | 1.06 | -0.909 |
| CC(=O)OC[C@H]1OC(ON=CC[C@@H]2C=C[C@H](OC(C)=O)[C@@H](COC(C)=O)O2)[C@H](OC(C)=O)[C@@H](OC(C)=O)[C@@H]1OC(C)=O (stereo not given in full) | 0.0478 | 0.359 (inactive) | 0.144 | -0.14 | -0.451 | -0.011 | 0.31 | 1.14 | -0.794 | 0.215 |
| C=COC[C@@H]1CN2[C@@H](CC[C@@H](C)[C@@H]2c2ccc(Br)cc2)C(=O)O1 | 0.0494 | 0.686 (inactive) | -0.161 | -0.14 | 0.0173 | 0.043 | 0.008 | -0.0284 | 0.407 | -0.563 |
| COC(=O)CC=C[C@@H](C)[C@@H](C=NO[C@H](C)c1cn([C@@H]2COC[C@H]2O)nn1)NS(=O)(=O)c1ccc(C)cc1 | -0.129 | 0.355 (inactive) | 0.0316 | -0.0108 | -0.156 | 0.0779 | 0.219 | 0.277 | 0.877 | -0.653 |
| COC(=O)CC=C[C@@H](C)[C@@H](C=NOC[C@H]1O[C@H](c2ccccc2)C=C[C@@H]1Oc1ccc(OC)cc1)OC | 0.479 | -0.0708 (inactive) | -0.23 | -0.131 | -0.223 | -0.3 | -0.0842 | -0.379 | 0.303 | -0.766 |
| CCCCC#C[C@@H]1C=C[C@H](Oc2ccc(C(=O)OC)cc2)[C@@H](COC(=O)OCC)O1 | 0.109 | -0.0877 (inactive) | -0.106 | -0.0578 | 0.39 | 0.205 | 0.0053 | 0.769 | 0.978 | 0.64 |
| CC(C)(C)N1C(=O)[C@H]2[C@H]3[C@H](O)C=CC(=O)[C@@H]3CC[C@H]2C1=O | -0.161 | 0.913 (inactive) | -0.0584 | 0.0098 | -0.0943 | -0.463 | 0.632 | -0.0221 | 0.311 | 0.607 |
| COC(=O)[C@@H]1CC[C@H](C)[C@@H](c2ccc(C)cc2)N1C(=O)c1ccc(C=NO[C@H](C)c2cn([C@@H]3COC[C@H]3O)nn2)cc1 | 0.56 | -0.359 (inactive) | -0.125 | -0.117 | 0.311 | 0.81 | -0.0293 | 1.21 | 0.389 | 0.581 |

Reference: PubChem BioAssay
